# Measured values reported in PubChem BioAssay AID504466 (National Center for Advancing Translational Sciences (NCATS), 2011).
# The whole screen tested about 330,000 compounds, of which about 4,200 (1.3%) were called active. Roughly 6% stayed inconclusive and do not appear here. The sample as a whole holds a higher share of actives than the screen did. Unmarked numbers belong to inactive results. The call rests on the fitted dose curve; in most records, active means well fitted activation curve with a large enough effect; inconclusive means small, poorly fitted or top-dose-only effect; inactive means no such curve, though single readings can be large or run the other way.
# Assay: qHTS screen for small molecules that induce genotoxicity in human embryonic kidney (HEK293T) cells expressing luciferase-tagged ELG1; further: nearly all actives have a fitted effect of over 60% in size; on activity change, positive = activation: % of control where 0% means no effect
# Details: HEK293T ELG1-luciferase reporter, luminescence, 16 h; series mostly up to 46 µM; activity change, positive = activation: at the top concentration
# Method in brief: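 ELG1-luciferase HEK293T cells, 2,000/well; compound pinned in; 16 hr, 37 °C, 5% CO2; ONE-Glo, 30 min RT; luminescence on CCD imager.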
# Potency means the concentration at half of the fitted maximal effect.
Compound,"activity change, positive = activation",Potency
CN(C)S(=O)(=O)c1ccc2oc(SCC(=O)Nc3ccccc3F)nc2c1,,10.3 µM (active)
CC1CCCCC12NC(=O)N(CC(=O)OCc1c(F)cccc1Cl)C2=O (stereo unspecified),-3.2%,
COc1ccc(/C=C(\C#N)C(=O)ONC2=NCCCCC2)cc1,-2.29%,
Cc1noc(C)c1NC(=O)Nc1ccc2c(c1)C(=O)N([C@H](C)CO)C[C@H](C)[C@@H](CN(C)C(=O)Nc1ccccc1)O2,3.31%,
Cc1nc2cc(NC(=O)Nc3cccc(F)c3)ccc2n1C,,0.92 µM (active)
Cn1cncc1C#Cc1c(-c2ccsc2)sc2ccccc12,-2.38%,
O=C(Nc1cc(S(=O)(=O)Nc2ccc(Cl)cc2)ccc1O)c1ccc(F)cc1F,-5.16%,
COc1cccc(C(=O)Nc2nnc(S(=O)(=O)N(C)c3ccccc3)s2)c1,-1.42%,
COc1ccc2[nH]c3c(c2c1)CCN1C(=O)C(CC(=O)NCc2cccc(C(F)(F)F)c2)C[C@H](C(=O)N2CCOCC2)[C@@]31C (stereo partly specified),2.26%,
Cc1ccc(-n2nc3cc(C)c(NC(=O)c4cccnc4)cc3n2)cc1,15.3%,
CC(=O)c1c(OCC(=O)N(C)C2CCCCC2)ccc2c(C)cc(=O)oc12,3.2%,
CC1O[C@H](OC2C(COC3OC(CO)C(O)[C@H](O)C3O)OC(OC3CC[C@]4(C)C(CC[C@@]5(C)[C@@H]4C=C[C@]46OC[C@@]7(CCC(C)(C)C[C@H]74)C(O)C[C@@]56C)C3(C)C)C(O)C2O)C(O)C(O)C1O (stereo partly specified),2.19%,
CN(C(=O)CSc1cccc[n+]1[O-])C1CCCCC1,2.05%,
C=CCN(C(=O)Nc1ccc2c(c1)nc(C)n2C)c1ccccc1,16.1%,
COc1cc(C(=O)NC2CCN(C)CC2)ccc1Nc1ncc2c(n1)N(C1CCC(O)CC1)CCC(=O)N2C (stereo unspecified),11.5%,
CCN(CC)c1ccc(/C=N/NC(=O)CNC(=O)c2cccs2)cc1,4.59%,
CCOC(=O)[C@@H]1[C@H]2COc3ccc(Br)cc3[C@H]2N2C(=O)N(c3ccc(C)cc3)C(=O)[C@@]12C,-1.54%,
O=C(COC(=O)c1cccnc1Cl)Nc1ccc(S(=O)(=O)N2CCOCC2)cc1,3.07%,
O=C(CSc1nnc2ccccn12)c1ccccc1,,11.6 µM (active)
CC(C)n1cnc2c(NCc3ccccc3)cc(N[C@@H](CO)Cc3ccccc3)cc21,-8.63%,
O=c1c2ccccc2nc(N/N=C/c2ccccc2)n1O,3.16%,
COc1ccc(NS(=O)(=O)c2ccc(C(=O)Nc3c(C)n(C)n(-c4ccccc4)c3=O)cc2)cc1,1.95%,
O=c1c2c(nc3n1CCCCC3)sc1c(O)cccc12,,2.06 µM (active)

Compound,"activity change, positive = activation",Potency
COc1ccc(Cl)cc1NC(=O)COC(=O)c1ccc(Br)o1,1.48%,
CC(=O)C(CC(=O)N1CCCC1)C(=O)Nc1ccc(Cl)cc1 (stereo unspecified),2.38%,
CCCOC(=O)Nc1ccccc1C(N)=O,-0.681%,
COC(=O)[C@]1(CC(C)C)N[C@H](c2ccc(SC3CCCCC3)cc2)[C@@H]2C(=O)N(C)C(=O)[C@@H]21,-8.21%,
O=c1c2c(nc3cc(-c4cccc(Cl)c4)[nH]n13)CCCC2,,0.517 µM (active)
Cc1cccc(NC(=O)Nc2cccc(Oc3c(F)c(F)c(F)c(F)c3F)c2)c1,0.228%,
COc1ccc(S(=O)(=O)N2CCN(c3cnccn3)CC2)cc1,1.44%,
Oc1ccc(/C=N/Nc2ccc(C(F)(F)F)cn2)cc1O,,20.6 µM (active)
O=C(Cn1c(=S)nc2ccccn21)N1CCc2ccccc2C1,,20.6 µM (active)
CC(=O)Nc1cccc(C(=O)OCC(=O)NCc2cc(C)c(O)c(C)c2)c1,,14.6 µM (active)
Cc1ccc(-n2c(C)cc(C(=O)CSc3nnc4ccccn34)c2C)cc1,,5.17 µM (active)
O=C(CCc1ccc(S(=O)(=O)N2CCOCC2)cc1)OCC(=O)c1ccc(Br)cc1,-0.314%,
CC[C@@H]1CCCCc2ccccc2[C@@H](C(=O)C[C@H](O)CC(C)=O)OC1=O,0.282%,
CCOc1ccccc1-c1cc(C(=O)N2CCOCC2)c2ccccc2n1,-7.76%,
Cc1cccc(OCCC(=O)Nc2ccccc2C(N)=O)c1,-2.38%,
Cc1nn(C)cc1/C=N/NC(=O)c1sc2ccccc2c1Cl,3.94%,
COc1cc(NC(=O)COC(=O)c2cc(S(=O)(=O)N3CCOCC3)ccc2F)cc(OC)c1,1.61%,
CC(=O)N(O)CCCCCNC(=O)CCC(=O)N(O)CCCCCNC(=O)CCC(=O)N(O)CCCCCNC(=O)CCC(=O)O,5.77%,
COc1cc(C=NNC(=O)c2cccnc2)ccc1OC(=O)c1ccccc1F,0.184%,
O=C(COC(=O)c1cccnc1Cl)NC(=O)NC1CCCCC1,3.37%,
Cc1cnc(C(=O)OCC(=O)N2CCc3ccccc32)cn1,1.68%,
O=C(CSc1ccc([N+](=O)[O-])cn1)Nc1ccc(N2CCOCC2)cc1,-1.03%,
Cc1cc(CO)nn1-c1ccc([N+](=O)[O-])cc1,-0.0391%,
